Experiment [1] deals with chimpanzee Androgen Receptor (AR), AR (gene 747460) (UniProt O97775). In words: NVS_NR_cAR: NovaScreen (NVS) Nuclear Receptor Binding Assay for chimpanzee Androgen Receptor (AR) (AID 2283346).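 Note: radioligand displacement from AR measured by scintillation counting in a cell-free assay; a loss of bound radioligand signal versus DMSO counts as binding.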 The essentials:
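Radioligand binding to chimpanzee AR expressed in Sf9/Sf21 cells, cell-free, measured 72 h after dosing by lysate-based scintillation counting. Loss of signal vs DMSO; initial duplicate screen at 25 uM, actives retested in concentration series.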

Experiment [2] addresses PGR (gene 5241) (UniProt P06401). The experiment in a line: TOX21_PR_LUC_Followup_Antagonist: Tox21 HEK293 Progesterone Receptor (PR) Antagonism Luciferase Follow-Up Assay (AID 2283938).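 Note: curve fitted upward as signal gain over DMSO baseline despite antagonist label.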 The essentials: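 A follow-up to the PR bla screen using HEK293-PR-A-luc cells, multiplexed with cell viability to flag cytotoxicity. Reporter luminescence after 16 h compound exposure was analysed relative to DMSO.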

Experiment [3] can be described thus: TOX21_PR_LUC_Followup_Antagonist_viability: Viability Assessment in the Tox21 HEK293 Progesterone Receptor (PR) Antagonism Luciferase Follow-Up Assay (AID 2283940). The essentials: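 HEK293-PR-A-luc cells, precultured 5 days in assay medium with 10% charcoal-stripped FBS, were seeded at 3,000 cells/well, treated with compounds in DMSO for 16 h at 37C, and viability was read as cellular ATP by CellTiter-Glo luminescence.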

Experiment [4] can be described thus: TOX21_PR_LUC_Followup_Agonist_viability: Viability Assessment in the Tox21 HEK293 Progesterone Receptor (PR) Agonism Luciferase Follow-Up Assay (AID 2283941).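 Note: loss of signal means cytotoxicity so actives lower viability.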 The essentials: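 HEK293-PR-A-luc cells, pre-cultured 5 days in 10% charcoal-stripped FBS, were seeded at 3,000 cells/well, rested 5 h at 37C, then given compound in DMSO for 16 h at 37C. Cellular ATP was read by CellTiter-Glo luminescence; signal loss indicates cytotoxicity.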

Experiment [5] can be described thus: CEETOX_H295R_ANDR: CeeTox H295R High-throughput Steroidogenesis Assay for Androstenedione (ANDR) (AID 2283436; active = hit-call score of the fitted dose curve at least 0.9, where 1 is the maximum; inactive = score below 0.9;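 note: human H295R adrenal cells exposed for 48 h with androstenedione measured in medium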). The conditions noted are these: actives raise or lower the signal. The essentials: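 H295R cells, following OECD 456 with minor changes, exposed to chemicals for 48 h. Androstenedione in the medium was quantified by HPLC-MS/MS after MTBE extraction. Fitting was bidirectional versus DMSO; chemicals were diluted until MTT viability was ≥70%.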

Experiment [6] is described as follows: CEETOX_H295R_TESTO: CeeTox H295R High-throughput Steroidogenesis Assay for Testosterone (TESTO) (AID 2283457; active = hit-call score of the fitted dose curve at least 0.9, where 1 is the maximum; inactive = score below 0.9;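 for AC50: cells exposed to chemicals for 48 h before medium collection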). The note with it: actives raise or lower the signal. In a few lines: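 Testosterone synthesis is assessed in human adrenocortical H295R cells after 48 h of chemical exposure, using HPLC-MS/MS of extracted medium. Activity is fitted in both directions against DMSO control.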

Experiment [7] addresses Sodium channel protein type 1 subunit alpha (Rattus norvegicus) (UniProt P04774). The experiment in a line: NVS_IC_rNaCh_site2: NovaScreen (NVS) Ion Channel Assay for rat Sodium Channel, Site 2 (NaCh) (AID 2283322).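 Note: hit means loss of radioligand binding signal relative to DMSO so AC50 marks displacement.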 The essentials:
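Membranes: rat forebrain. Format: competitive radioligand displacement, filter separation, scintillation readout, 1 h exposure. Primary screen in duplicate at 25 uM; actives retested in concentration series.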

Experiment [8] concerns rat Monoamine Oxidase, MAO-A, Central (MAOAC), gene 29253. The experiment in a line: NVS_ENZ_rMAOAC: NovaScreen (NVS) Enzymatic Assay for rat Monoamine Oxidase, MAO-A, Central (MAOAC) (AID 2283243).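 Note: potency refers to inhibition seen as signal drop below DMSO baseline.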 The essentials: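 Rat brain tissue extract served as the cell-free enzyme source; activity was measured by radiometric scintillation counting 1.5 hours after compound addition. Loss of signal relative to DMSO baseline indicated inhibition; primary screen at 25 uM in duplicate.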

Experiment [9] addresses PGR (gene 5241) (UniProt P06401). The experiment in a line: NVS_NR_hPR: NovaScreen (NVS) Nuclear Receptor Binding Assay for human Progestron Receptor (PR) (AID 2283360).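 Note: active means loss of bound radioligand signal versus DMSO baseline.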 In a few lines: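 Competitive displacement of a labelled radioligand from T47D-derived receptor protein is measured in a cell-free format. Initial testing uses 25 uM in duplicate, with positive and negative controls on every plate.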

Experiment [10] in a line: IUF_NPC1b_proliferation_BrdU_72hr: Leibniz Research Institute for Environmental Medicine (IUF) 72-hour Neural Progenitor Cell Bromodeoxyuridine (BrdU) Proliferation Assay (NPC1b) (AID 2284207; active = hit-call score of the fitted dose curve at least 0.9, where 1 is the maximum; inactive = score below 0.9). The essentials: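 BrdU luminescence ELISA quantified DNA synthesis over the last 16 h of a 72 h exposure, fitted against DMSO. Primary hNPC spheres from gestational week 16-19 cortex grown with EGF/FGF at 37C, pH 7.2-7.6.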

The nature of experiment [11]: IUF_NPC5_oligodendrocyte_differentiation_120hr: Leibniz Research Institute for Environmental Medicine (IUF) 120-hour Oligodendrocyte Differentiation Assay (NPC5) (AID 2284304).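 Note: primary human fetal neural progenitor spheres plated to migrate and differentiate; share of O4-positive cells among Hoechst nuclei found by CNN image analysis.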 In a few lines: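 Human primary NPC neurospheres migrating and differentiating on laminin for 120 h under continuous compound exposure (serial dilution, solvent control). Endpoint: percent O4+ oligodendrocytes among Hoechst nuclei, detected by CNN image analysis, with DMSO as negative control.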

Experiment [12] in a line: TAMU_PeakParms_SingleDonor1434_Asystole: Texas A&M University (TAMU) 1.5-hr Human Induced Pluripotent Stem Cell (iPSC)-derived Cardiomyocytes Calcium (Ca+2) Flux Assay for Cardiotoxicity: Asystole (quiescence of beating) (AID 2284328). The essentials: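 Donor 1434 iPSC-cardiomyocytes exposed 90 min at 37C, 5% CO2, to 0.2, 1, 10 and 100 uM in 0.5% DMSO. Ca2+ dye fluorescence gave average peak frequency; POD is EC95, a 95% beat-rate drop versus controls.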

Experiment [13] can be described thus: CCTE_Mundy_HCI_Cortical_Synap_Neur_Matur_NeuriteSpotCountPerNeuriteLength: CCTE's Synaptogenesis and Neurite Maturation Assay in rat cortical cells for Neurite Spot Count per Neurite Length, Mundy Lab (AID 2284210; active = hit-call score of the fitted dose curve at least 0.9, where 1 is the maximum; inactive = score below 0.9). In a few lines:
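Rat primary cortical cultures, AraC added at DIV 5 to suppress glia; chemical exposure from DIV 7 to DIV 12. Fixed cells stained for MAP2 and synaptophysin plus Hoechst; synaptophysin puncta per neurite length quantified by high-content imaging, relative to DMSO.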

Experiment [14] in a line: CCTE_Mundy_HCI_Cortical_NOG_NeuriteLength: CCTE's Neurite Outgrowth Assay in rat cortical cells for Neurite Length, Mundy Lab (AID 2284213; active = hit-call score of the fitted dose curve at least 0.9, where 1 is the maximum; inactive = score below 0.9;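 for AC50: neurites imaged about 48 to 50 h after chemical exposure began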). The essentials:
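Neurite length was read by high-content imaging of βIII-tubulin-labelled neurites in rat primary cortical cultures. Activity was fitted relative to DMSO.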

Experiment [15] in a line: CCTE_Mundy_HCI_Cortical_Synap_Neur_Matur_NeuriteSpotCountPerNeuron: CCTE's Synaptogenesis and Neurite Maturation Assay in rat cortical cells for Neurite Spot Count per Neuron Count, Mundy Lab (AID 2284215; active = hit-call score of the fitted dose curve at least 0.9, where 1 is the maximum; inactive = score below 0.9). The essentials:
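Synapse density is scored as synaptophysin spots along neurites per neuron in fixed rat cortical neurons, measured at DIV 12 after chemical dosing at DIV 7. DMSO is the negative control and activity baseline.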

Experiment [16] is described as follows: CCTE_Mundy_HCI_Cortical_Synap_Neur_Matur_SynapseCount: CCTE's Synaptogenesis and Neurite Maturation Assay in rat cortical cells for Synapse Count, Mundy Lab (AID 2284218; active = hit-call score of the fitted dose curve at least 0.9, where 1 is the maximum; inactive = score below 0.9). In a few lines:
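Rat primary cortical cells in 96-well plates received AraC at DIV 5 and were dosed with chemicals at DIV 7 with media change, through DIV 12 (288.33 h). Synapses per neuron counted by high-content imaging of MAP2/synaptophysin/Hoechst staining, versus DMSO baseline.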

The nature of experiment [17]: CCTE_Mundy_HCI_Cortical_Synap_Neur_Matur_CellBodySpotCount: CCTE's Synaptogenesis and Neurite Maturation Assay in rat cortical cells for Cell Body Spot Count, Mundy Lab (AID 2284223; active = hit-call score of the fitted dose curve at least 0.9, where 1 is the maximum; inactive = score below 0.9). The essentials:
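Synapse number at neuronal cell bodies was quantified as synaptophysin puncta per neuron in rat cortical cultures exposed from DIV 7 to DIV 12. Values were normalised to DMSO.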

A short description of experiment [18]: CCTE_Mundy_HCI_Cortical_Synap_Neur_Matur_NeuronCount: CCTE's Synaptogenesis and Neurite Maturation Assay in rat cortical cells for Neuron Count, Mundy Lab (AID 2284242).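 For AC50: hits reduce neuron count versus DMSO baseline.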 The essentials: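 Rat primary cortical cells received AraC at DIV 5 to arrest glia, then were dosed with chemicals at DIV 7 through DIV 12. Fixed cells were stained for nuclei, MAP2 and synaptophysin, and neurons were counted by high-content imaging relative to DMSO.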

Experiment [19] deals with human CYP19A1, CYP19A1 (gene 1588) (UniProt P11511). In words: NVS_ADME_hCYP19A1: NovaScreen (NVS) CYP450-related Enzyme Activity (ADME) Assay for human CYP19A1 (AID 2283098).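 For AC50: potency for inhibitors seen as loss of fluorescent enzyme signal.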 In a few lines:
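Recombinant enzyme in a cell-free format, read 0.5 h after dosing by fluorescence from a fluorogenic substrate. Loss of signal was fitted against acetonitrile as baseline. Primary screen in duplicate at 10 uM, actives then tested in concentration series.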

Experiment [20] deals with human Phosphatase and Tensin Homolog (PTEN), PTEN (gene 5728) (UniProt P60484). The experiment in a line: NVS_ENZ_hPTEN: NovaScreen (NVS) Enzymatic Assay for human Phosphatase and Tensin Homolog (PTEN) (AID 2283203). The essentials: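 Cell-free recombinant human PTEN with fluorescent substrate; product separated by electrophoretic mobility shift and read by fluorescence 1 h after dosing. Primary screen in duplicate at 25 uM, actives followed in concentration series versus DMSO.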
Sequence of human Phosphatase and Tensin Homolog (PTEN), PTEN (gene 5728) (P60484 whole entry, looked up): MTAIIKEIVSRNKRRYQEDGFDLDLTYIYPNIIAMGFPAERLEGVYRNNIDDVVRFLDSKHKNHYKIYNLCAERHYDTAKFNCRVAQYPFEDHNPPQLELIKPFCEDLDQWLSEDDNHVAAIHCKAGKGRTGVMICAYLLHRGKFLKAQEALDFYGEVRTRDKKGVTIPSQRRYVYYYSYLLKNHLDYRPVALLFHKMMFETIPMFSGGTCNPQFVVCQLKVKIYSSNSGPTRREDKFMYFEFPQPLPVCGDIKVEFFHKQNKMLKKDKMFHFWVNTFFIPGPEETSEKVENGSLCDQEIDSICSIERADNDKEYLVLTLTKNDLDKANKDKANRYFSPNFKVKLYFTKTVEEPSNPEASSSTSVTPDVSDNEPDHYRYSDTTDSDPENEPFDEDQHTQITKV

Inconclusive results are not listed. Active and inactive are the calls of the source. Rule for the calls, unless noted: active = hit-call score of the fitted dose curve at least 0.9, where 1 is the maximum; inconclusive = response in the unintended direction; inactive = score below 0.9.

Sequence of human CYP19A1, CYP19A1 (gene 1588) (P11511 whole entry, looked up): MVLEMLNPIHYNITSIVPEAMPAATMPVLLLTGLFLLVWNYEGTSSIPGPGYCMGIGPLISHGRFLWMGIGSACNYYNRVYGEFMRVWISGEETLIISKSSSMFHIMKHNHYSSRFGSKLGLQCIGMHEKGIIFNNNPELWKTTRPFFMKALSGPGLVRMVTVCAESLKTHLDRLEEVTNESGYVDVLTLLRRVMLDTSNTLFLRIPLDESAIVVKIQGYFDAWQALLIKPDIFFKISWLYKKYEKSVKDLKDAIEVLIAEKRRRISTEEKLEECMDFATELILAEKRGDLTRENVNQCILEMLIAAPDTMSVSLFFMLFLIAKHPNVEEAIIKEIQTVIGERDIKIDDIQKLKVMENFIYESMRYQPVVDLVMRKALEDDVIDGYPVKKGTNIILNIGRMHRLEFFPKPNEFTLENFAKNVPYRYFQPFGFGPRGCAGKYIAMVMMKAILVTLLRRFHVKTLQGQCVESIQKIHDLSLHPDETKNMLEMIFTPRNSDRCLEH
Sequence of PGR (gene 5241) (P06401 whole entry, looked up): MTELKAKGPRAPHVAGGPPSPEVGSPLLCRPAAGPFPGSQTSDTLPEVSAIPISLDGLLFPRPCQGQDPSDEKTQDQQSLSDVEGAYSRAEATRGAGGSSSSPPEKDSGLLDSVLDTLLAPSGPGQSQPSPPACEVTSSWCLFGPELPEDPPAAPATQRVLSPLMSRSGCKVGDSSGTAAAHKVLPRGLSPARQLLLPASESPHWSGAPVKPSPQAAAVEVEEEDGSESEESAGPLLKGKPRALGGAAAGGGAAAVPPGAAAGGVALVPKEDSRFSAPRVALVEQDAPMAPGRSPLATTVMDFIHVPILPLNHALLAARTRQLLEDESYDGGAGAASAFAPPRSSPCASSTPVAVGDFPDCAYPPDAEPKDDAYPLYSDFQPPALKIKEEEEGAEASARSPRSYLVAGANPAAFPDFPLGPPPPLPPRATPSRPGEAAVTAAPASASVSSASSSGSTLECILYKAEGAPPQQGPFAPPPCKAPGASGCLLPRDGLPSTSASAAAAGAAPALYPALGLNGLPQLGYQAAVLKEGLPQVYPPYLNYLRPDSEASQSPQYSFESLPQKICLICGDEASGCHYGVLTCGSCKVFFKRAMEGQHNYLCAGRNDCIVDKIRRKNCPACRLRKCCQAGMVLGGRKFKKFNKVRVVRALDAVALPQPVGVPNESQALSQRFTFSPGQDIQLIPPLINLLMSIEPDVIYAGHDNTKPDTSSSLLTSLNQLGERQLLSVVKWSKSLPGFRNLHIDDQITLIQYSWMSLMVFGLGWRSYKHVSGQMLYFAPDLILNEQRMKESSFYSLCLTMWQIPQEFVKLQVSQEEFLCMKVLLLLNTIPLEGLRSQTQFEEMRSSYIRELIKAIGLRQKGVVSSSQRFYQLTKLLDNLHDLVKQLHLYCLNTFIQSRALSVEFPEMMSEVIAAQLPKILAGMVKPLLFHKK
Sequence of chimpanzee Androgen Receptor (AR), AR (gene 747460) (O97775 whole entry, looked up): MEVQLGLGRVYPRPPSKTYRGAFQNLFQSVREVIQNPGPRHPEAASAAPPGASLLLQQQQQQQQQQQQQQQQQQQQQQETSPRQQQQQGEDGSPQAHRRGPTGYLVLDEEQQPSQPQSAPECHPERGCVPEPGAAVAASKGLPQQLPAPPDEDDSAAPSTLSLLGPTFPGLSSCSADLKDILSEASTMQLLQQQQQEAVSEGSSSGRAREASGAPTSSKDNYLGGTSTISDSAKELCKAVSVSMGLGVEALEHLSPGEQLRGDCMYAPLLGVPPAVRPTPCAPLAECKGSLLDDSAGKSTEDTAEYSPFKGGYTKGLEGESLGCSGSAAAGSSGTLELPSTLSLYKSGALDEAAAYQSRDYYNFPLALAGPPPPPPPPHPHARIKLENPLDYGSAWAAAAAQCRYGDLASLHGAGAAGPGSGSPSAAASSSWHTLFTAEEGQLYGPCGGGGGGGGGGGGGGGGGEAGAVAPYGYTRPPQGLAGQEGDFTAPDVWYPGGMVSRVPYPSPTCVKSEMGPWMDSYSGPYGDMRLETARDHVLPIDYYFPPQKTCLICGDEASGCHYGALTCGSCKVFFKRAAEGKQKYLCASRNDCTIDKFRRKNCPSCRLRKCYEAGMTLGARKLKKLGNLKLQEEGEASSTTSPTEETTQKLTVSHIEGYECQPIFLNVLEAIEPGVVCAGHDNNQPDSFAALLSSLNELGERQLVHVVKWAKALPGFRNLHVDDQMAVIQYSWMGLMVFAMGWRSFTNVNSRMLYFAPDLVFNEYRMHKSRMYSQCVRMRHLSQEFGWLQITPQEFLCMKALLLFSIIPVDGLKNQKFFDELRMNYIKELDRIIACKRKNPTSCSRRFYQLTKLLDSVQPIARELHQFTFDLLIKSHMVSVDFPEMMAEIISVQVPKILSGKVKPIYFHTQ

`CC[N+](=O)[O-]`: in [1], the result was inactive.

With `C[C@]12CCC(=O)C(O)=C1CC[C@@H]1[C@@H]2CC[C@]2(C)C(=O)CC[C@@H]12`, the outcome (with PGR (gene 5241) [2]; in [3]; in experiment [4]) was inactive.

One may read the AC50 as the midpoint of the concentration-response curve, whichever way the signal moves. On to `O=CNC(N1CCN(C(NC=O)C(Cl)(Cl)Cl)CC1)C(Cl)(Cl)Cl` (centres undefined), for which the AC50 in experiment [5] is 50 µM (active). Also, the molecule was classed as inactive in [6].

With `CC(C)(C)C(O)C(Oc1ccc(-c2ccccc2)cc1)n1cncn1` (centres undefined), the outcome in experiment [7] and in [6] was inactive. For the same molecule, the AC50 in [5] is 0.114 µM (active).

On to `Nc1ccc(-c2ccc(N)c(N)c2)cc1N`, for which, in experiment [8], the AC50 was 14.1 µM (active).

Turning to `C[C@]12CC[C@H](O)C[C@H]1CC[C@@H]1[C@@H]2C[C@@H](O)[C@]2(C)[C@@H](C3=CC(=O)OC3)CC[C@]12O`, the molecule was called inactive (in [7]; with PGR (gene 5241) [9]).

Take `CC(C)(c1cc(Cl)c(O)c(Cl)c1)c1cc(Cl)c(O)c(Cl)c1`: the AC50 with PGR (gene 5241) [2] was 17.2 µM (active). Further, the result in experiment [3] and in experiment [4] was inactive.

As for `CC(C)CCCCCCCOP(=O)(Oc1ccccc1)Oc1ccccc1`, the molecule was called inactive in [10] and in experiment [12]. Also, the AC50 in experiment [11] is 5.15 µM (active).

In the case of `CNC(=N[N+](=O)[O-])NCC1CCOC1` (centres undefined), the call in [10], in experiment [13], in [14], in [17] and in experiment [18] was inactive. Also, the AC50 in experiment [15] was 0.00988 µM (active); in [16] it was 0.00885 µM (active).

For `CCc1cc(C)cc(CC)c1-c1c(OC(=O)C(C)(C)C)n2n(c1=O)CCOCC2`, in experiment [7], the outcome was inactive.

On to `CCC(=O)c1ccc(Cl)cc1`, for which the molecule was classed as inactive in experiment [19].

Regarding `CCCCCCCCCCCC#N`, the outcome in [20] was inactive.

In the case of `C=COCCCl`, the result in the experiment with PGR (gene 5241) [9] was inactive.

Take `CCOP(=O)(OCC)Oc1ccc([N+](=O)[O-])cc1`: the AC50 in [19] was 6.54 µM (active).

As for `CNC(=O)Oc1cc(C)c(SC)c(C)c1`, the AC50 in [8] was 14 µM (active); in experiment [5], 37.7 µM (active); in experiment [6] it was 36 µM (active).

Turning to `CC1(C)[C@H](C(=O)O[C@H](C#N)c2cccc(Oc3ccccc3)c2)[C@@H]1C=C(Br)Br`, the result in [19], in experiment [10], in experiment [13], in experiment [14], in [17] and in experiment [12] was inactive. In addition, the concentration at half-maximal activity (AC50) in experiment [15] was 7.04 µM (active); in experiment [16], 6.79 µM (active); in experiment [18], 23.9 µM (active); in experiment [11], 0.729 µM (active).

For `N#Cc1cc(I)c(O)c(I)c1`, the AC50 with PGR (gene 5241) [2] is 29.9 µM (active). The call in [3] and in experiment [4] was inactive.

For `Nc1ccc(Cl)c(Cl)c1`, the AC50 in experiment [1] is 25 µM (active).

Take `ClC1=C(Cl)[C@]2(Cl)[C@@H]3[C@@H](Cl)[C@H](Cl)C[C@@H]3[C@@]1(Cl)C2(Cl)Cl`: the outcome (in experiment [20]; in the experiment with PGR (gene 5241) [9]) was inactive.

As to `Cc1ccc(OP(=O)(Oc2ccc(C)cc2)Oc2ccc(C)cc2)cc1` (tested in a mixture with another compound), the AC50 in [13] was 15 µM (active); in [14], 21.4 µM (active); in experiment [15] it was 15 µM (active); in experiment [16], 15 µM (active); in experiment [18] it was 24 µM (active); in experiment [12], 7.7 µM (active). Also, the call in [17] and in experiment [11] was inactive.

With `Clc1ccc(-c2ccccc2)cc1`, the call in experiment [20] was inactive.

Take `COC(=O)COc1ccc(Cl)cc1Cl`: the half-maximal activity concentration (AC50) in experiment [8] was 13.7 µM (active).

Values taken from PubChem BioAssay (EPA / NIEHS).
